This is a sample that favours compounds with a hit; in the whole collection about 7.8% have one here.
VACV Venus inh: vaccinia inhibition (Venus reporter); Vaccinia virus Venus reporter expression, fluorescence; Potency, µM (doses to about 36.5 µM), without a hit: at the highest dose activity change, negative = inhibition, actives largely listed as inhibitors; 0.46% of 330,000 active; calls by dose curve; tested in A549 cells; further: potency means the concentration at half of the fitted maximal effect; nearly all actives have a fitted effect of over 30% in size
HCV inhibitor: HCV inhibition; Huh7.5.1 HCVcc-Cre infection, luciferase reporter, 44 h; Potency, µM (top dose mostly 41.8 µM), without a hit: at the top dose activity change, negative = inhibition, hits mostly inhibitors; 3.4% of 340,000 active; active means well fitted inhibition curve with a large enough effect; inconclusive means small, poorly fitted or top-dose-only effect, or another doubt; inactive means no such curve, though single readings can be large or run the other way; further: potency means the concentration at half of the fitted maximal effect
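Reporter virus HCVcc-Cre (~0.5 moi) infects cells exposed to compound; seeding density 1,000 cells/well with 4 h settling beforehand. Luminescence, 15 sec read, taken 44 h post-infection following a 15 min RT substrate incubation.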
VACV mCherry inh: vaccinia inhibition (mCherry reporter). Potency, µM (series often up to 36.5 µM), inactives show at the top dose activity change, negative = inhibition, hits mostly inhibitors. 0.63% of 310,000 active. AID 720579. Vaccinia virus mCherry reporter infection, fluorescence; calls by dose curve; tested in A549 cells; further: potency means the concentration at half of the fitted maximal effect; nearly all actives have a fitted effect of over 35% in size
MARV entry inh: Marburg virus entry inhibition | Marburg virus pseudotyped entry inhibition, cell reporter | Potency, µM (titrated, usually from 37.8 µM), for inactives: at the highest dose activity change, negative = inhibition, hits mostly inhibitors | 1.8% of 300,000 active | AID 540276; calls by dose curve; tested in HEK293 cells; further: potency means the concentration at half of the fitted maximal effect
Lassa entry inh: Lassa virus entry inhibition | Lassa virus pseudotype entry inhibition, cell reporter | Potency, µM (highest dose often 37.9 µM), for the others: at the top dose activity change, negative = inhibition, most hits filed as inhibitors | 1.2% of 300,000 active; calls by dose curve; tested in HEK293 cells; further: potency means the concentration at half of the fitted maximal effect; nearly all actives have a fitted effect of over 50% in size
HCMV antiviral: blocks human cytomegalovirus replication; HFF cells, HCMV-luciferase reporter, 72 h; stronger effect = lower value; activity change, negative = inhibition, % at 57.5 µM; 4.5% of 410,000 active; in the data active means activity change below about -60%; inconclusive means no clear call, values can overlap the other calls; inactive means above about -39%
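Compounds were evaluated in HFFs infected with an HCMV luciferase reporter virus (MOI 1 PFU/cell). Luciferase in lysates collected 72 h post infection served as the replication measure.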
Starred values were filed as active, the others as inactive; i = inactive; ? = inconclusive; . = not tested or not shown; + = active, no number; [ ] = dose if it differs, or a comment. On the % scale 0 is the no-effect control and ±100 the full control effect.

SMILES	VACV Venus inh	HCV inhibitor	VACV mCherry inh	MARV entry inh	Lassa entry inh	HCMV antiviral
Cc1ncc2c(c1CNC(=O)/C=C/c1cccs1)CCN(C(=O)c1cc(C(C)C)on1)C2	6%	.	-1%	.	.	.
CC(C)N1C(=O)CC[C@@H](S(=O)(=O)c2ccccc2)[C@@H]1c1ccccc1	.	.	.	.	.	-4
CC[n+]1c(/C=C2/C=C(C)CC(C)(C)C2)sc2ccc(OC)cc21	4%	?	.	?	?	-87*
Cc1nc(Nc2ccccc2)sc1C(=O)c1ccccc1	-5%	-11%	-22%	9%[46.1 µM]	?	50
COc1cc(C(=O)O/N=C(\N)Cc2ccc([N+](=O)[O-])cc2)cc(OC)c1OC	?	?	?	2.5µM*	3.2µM*	?
Cc1noc(C)c1C(=O)Nc1cc(Cl)ccc1N1CCOCC1	.	10µM*	.	.	.	-9
Cc1sc2nc(SCC(=O)Nc3ccc(Cl)c(C(=O)O)c3)[nH]c(=O)c2c1C	-11%	1%	-18%	13µM*	?	0
COc1ccc(CN(C)C(=O)C2CCN(C(=O)Nc3ccccc3)CC2)cc1OC	.	-9%	.	.	.	13
COC(=O)[C@@H]1C[C@@H](NC(=O)c2cccc3c(C)c(C)[nH]c23)CN1Cc1cccc2ccccc12	16%	.	7%	.	.	.
CCN(c1cccc(C(F)(F)F)c1)S(=O)(=O)c1ccc2c(c1)CCN2C(=O)C1CC1	?	?	?	?	?	-82*
Cc1csc(NC(=O)c2ccc(OCC3CCCO3)cc2)n1 (centres undefined)	-4%	11µM*	-12%	4.5µM*	3.5µM*	-13
Cc1ccc2nc(SC(C(=O)Nc3ccc(F)cc3)c3ccccc3)[nH]c2c1 (centres undefined)	?	?	?	?	-27%	-18
CCOc1ccc(Br)cc1CNc1ccc2c(c1)OCCO2	-5%	11µM*	-8%	?	-8%	-65*
COc1cc(-c2cc(C)c3cccc(OC)c3n2)cc2c1OCCN(C(=O)CCn1ccc(C)n1)C2	-9%	.	-29%	.	.	.
O=C1NC[C@H](c2ccccc2)N(CCCCC2CCCCC2)C1=O	?	.	2.2µM*	.	.	-4
Cn1nnnc1SCc1ccc(C(=O)Nc2nccs2)cc1	-12%	-9%	-20%	21%	?	-30
Cc1ccc(-n2c(=O)c3c(cnn3C)n(CC(=O)Nc3cccc(C)c3)c2=O)cc1	0%	.	-10%	-14%[46.1 µM]	14%[46.1 µM]	13
COc1ccc(/C(C)=N/NC(=O)c2nnn(-c3nonc3N)c2-c2cccs2)cc1OC	-7%	?	-14%	4%[46.1 µM]	-9%[46.1 µM]	+
O=C(C1CCC(Cn2c(=S)[nH]c3ccccc3c2=O)CC1)N1CCOCC1 (centres undefined)	.	-27%	.	0%	-5%	-28
COc1ccc(C(=O)Nc2nnc(S(=O)(=O)N3CCN(c4ccc(F)cc4)CC3)s2)cc1	-26%	.	-26%	.	11%[46.1 µM]	22
O=C1COc2ccc(S(=O)(=O)CCC(=O)N3CCN(c4ccccc4)CC3)cc2N1	5%[7.34 µM]	6%	-12%[7.34 µM]	.	.	-2
Cn1cnc([N+](=O)[O-])c1Oc1ccccc1	?	?	28µM*	?	-7%	-10
Cc1oc2ncn(C)c(=O)c2c1C(=O)N1CCN(c2ccc(Cl)cc2)CC1	-5%	.	-9%	.	11%[46.1 µM]	-5
Cc1cc(Cl)ccc1NS(=O)(=O)c1c(C(=O)N2CCCCCC2)c(C)n(C)c1C	-16%	.	-17%	.	-24%[46.1 µM]	-5
Cc1cccc(N2CCN(C(=O)Cn3c(-c4cccs4)cc4ccccc43)CC2)c1C	-12%	.	-6%	.	-12%[46.1 µM]	-8
SMILES	VACV Venus inh	HCV inhibitor	VACV mCherry inh	MARV entry inh	Lassa entry inh	HCMV antiviral
COC(/C=C/Nc1ccc(OC)cc1)=C(C#N)C#N	1%	1%	i	-4%	1%	-15
COc1cccc(-c2nc3cc4c(cc3cc2CN(C(=O)c2csc(C)n2)C2CC2)CCC4)c1OC	-24%	.	?	.	.	.
O=C(NCCn1cc(SCc2ccccc2)c2ccccc21)c1ccccc1F	-11%	11µM*	i	?	?	11
Cc1ccn2c(NC(=O)C(C)(C)Oc3ccc(Cl)cc3)c(-c3cccs3)nc2c1	-23%	?	-22%	?	?	-60*
Cc1cccc2c1N(Cc1ccccc1OCCC(C)C)C(=O)C2=O	-27%	.	-28%	?	?	-93*
CCOC(=O)N1CCN(C(=O)c2ccc3nc4ccc(Cl)cc4c(=O)n3c2)CC1	.	-25%	.	?	?	-97*
CC1=CC[C@@H](COc2ccccc2)O[C@@]2(C1)C(=O)N(Cc1ccccc1C(F)(F)F)c1cccc(Br)c12	.	.	.	-7%[14.2 µM]	.	.
COc1ccccc1N1CCN(C2CCCN(Cc3ccccc3OCCO)C2)CC1 (centres undefined)	-3%	2%	-6%	?	11%[46.1 µM]	40
Cc1ccc2nc(Cl)c(C3CC(c4cccs4)=NN3S(C)(=O)=O)cc2c1 (centres undefined)	.	-3%	.	17%	-2%	-60*
CCCC(=O)N(Cc1cc(=O)[nH]c2ccccc12)c1ccc(OC)cc1	-13%	7%	?	-27%[46.1 µM]	-1%	69
O=C(NCc1ccco1)C1CCN(C(=O)N2CCOc3ccccc32)CC1	-11%	.	-8%	.	21%[46.1 µM]	2
CC1CCc2c(cc(-c3ccccc3)n2-c2ccc(C(=O)NC(C)C)cc2)C1 (centres undefined)	-16%	.	-17%	.	?	-99*
Cc1nc2ncccn2c1-c1csc(Nc2ccccc2)n1	?	11µM*	-24%	?	-12%	42
O=C(NCc1ccc2c(c1)OCO2)c1c[nH]c2ccc(S(=O)(=O)N3CCOCC3)cc2c1=O	.	0%	.	-2%	0.52µM*	29
O=C(Cn1nc(-c2ccccc2)nc(Cc2ccccc2)c1=O)Nc1ccc(Cl)cc1	-7%	.	-12%	.	2%[46.1 µM]	?
CC(C)N(C(=O)[C@H]1C[C@H](CC(=O)NCC23CC4CC(CC(C4)C2)C3)C(=O)N2CCc3c([nH]c4ccc(Cl)cc34)[C@]12C)C(C)C	13µM*	16µM*	?	.	.	-16
O=C(CCCCn1c(=O)c2ccccc2n(Cc2cccc(Cl)c2)c1=O)NCc1ccc2c(c1)OCO2	-13%	.	-27%	-11%[46.1 µM]	-7%[46.1 µM]	-2
Cc1ccc(C)c(COC(=O)c2cc(S(=O)(=O)N3CCCCC3)ccc2N2CCOCC2)c1	-28%	0%	?	?	7.1µM*	-8
CCc1ccc(NC(=O)CSC2=C(C#N)C(c3ccc4c(c3)OCO4)CC(=O)N2)cc1 (centres undefined)	-17%	11µM*	-3%	-2%	0%	-77*
CN=c1sc(C(=O)Nc2cccc(Cl)c2)cc(=O)n1C	.	-8%	.	?	?	-66*
CC(C)C(=O)NC(c1ccccc1)c1cc([N+](=O)[O-])c2cccnc2c1O (centres undefined)	?	?	?	?	?	-1

Assay outcomes from PubChem.
